Screening results deposited in PubChem BioAssay by National Center for Advancing Translational Sciences (NCATS).
ATXN viability = reduces viability in counter-screen for ATXN expression inhibitors; S2 cells (HEK-293 line with an ATXN2-luciferase reporter) viability, CellTiter-Fluor protease fluorescence, 24 h; Potency, µM (series often up to 56.7 µM), usual class: cytotoxic; 0.49% of 400,000 active; note: potency is the fitted concentration of half-maximal effect; nearly all actives have a fitted effect of over 40% in size
IL1B secr inh = inhibitors of inflammasome signaling (IL-1 beta secretion). THP-1 LPS/ATP IL-1B secretion, AlphaLISA, 16 h; stronger effect = lower value. activity change, % at 57.5 µM. 4.7% of 360,000 active. AID 743279; in the data active = activity change below about -50%; inconclusive = mostly about -30% to -49%; note: % is set by controls: 0 for no effect and ±100 for the full control effect
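Secreted IL-1B measured by AlphaLISA bead assay after 16 h compound exposure of THP-1 cells; compounds (final up to 57.5 uM) added 1 h before LPS (250 ng/mL) and ATP (1.25 mM) stimulation; lower signal means less secretion.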
D3 antag = blocks the human D3 dopamine receptor; max response, negative = inhibition, %; 2.5% of 360,000 active; P35462; D3R cells, DiscoveRx beta-arrestin luminescence, antagonist mode; stronger effect = lower value; in the data active = max response below about -50%; inconclusive = no clear call, values can overlap the other calls; note: % is set by controls: 0 for no effect and ±100 for the full control effect
Target sequence (P35462 whole entry, looked up): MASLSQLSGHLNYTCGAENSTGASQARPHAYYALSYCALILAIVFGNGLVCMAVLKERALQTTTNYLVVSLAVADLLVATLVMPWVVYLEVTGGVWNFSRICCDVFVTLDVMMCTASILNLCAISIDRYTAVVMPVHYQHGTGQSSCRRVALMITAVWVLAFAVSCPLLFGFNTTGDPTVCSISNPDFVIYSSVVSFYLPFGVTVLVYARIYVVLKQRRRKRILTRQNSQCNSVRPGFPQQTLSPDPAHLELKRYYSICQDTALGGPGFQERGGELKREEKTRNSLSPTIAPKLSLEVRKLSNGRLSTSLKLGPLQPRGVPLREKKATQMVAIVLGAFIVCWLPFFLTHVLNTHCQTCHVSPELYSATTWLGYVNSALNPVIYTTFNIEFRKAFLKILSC
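Cells plated overnight at 1500 cells/well, then exposed to library compounds with dopamine controls for 90 minutes at 37 degrees C. DiscoveRx reagent added for 30–60 minutes at room temperature; luminescence read, quantitative HTS format.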
DRD3 agonist = agonists of human D3 dopamine receptor; P35462; D3R DiscoveRx beta-arrestin cells, luminescence, 90 min; max activation, %; 0.58% of 410,000 active; AID 652048; in the data active = max activation above about 30%; note: 0% is about no effect
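Agonist mode: compounds and dopamine controls were applied to plated cells for 90 min at 37 degrees C after an overnight attachment at 1500 cells/well. Luminescent read-out followed 30 - 60 minutes at room temperature with DiscoveRx detection reagent.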
ATXN2 expr inh = inhibitors of ATXN2 expression; 0.72% of 360,000 active; Potency, µM (doses to about 57 µM), for the others: top-dose activity change, negative = inhibition, hits mostly inhibitors; HEK-293 ATXN2-luciferase reporter, luminescence, 24 h; note: potency is the fitted concentration of half-maximal effect; % is set by controls: 0 for no effect and ±100 for the full control effect; nearly all actives have a fitted effect of over 55% in size
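ATXN2-luciferase reporter cells (luciferase flanked by upstream and downstream ATXN2 gene portions) were treated 24 h at 37 °C with compounds at up to 57 uM. SteadyGlo luminescence gave expression; GF-AFC fluorescence gave viability.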
Integrin act MD = integrin-mediated muscular dystrophy alleviation activation; Potency, µM (titrated, usually from 38.3 µM), without a hit: at the highest dose activation, most hits filed as activators; 0.064% of 350,000 active; AID 624291; alpha7betagal myoblasts, beta-gal FDG fluorescence, 48 h;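 note: potency is the fitted concentration of half-maximal effect; 100% = response of the positive control SU9516; nearly all actives have a fitted effect of over 60% in size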
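Alpha7betagal+/- myoblasts (passage 13) were plated 16-24 hr, then exposed to compounds (1:260 dilution of DMSO stock) for 48 hours at 37C. After MPER lysis, β-galactosidase reporter activity was read as FDG fluorescence (ex 480/em 540) after 30 minutes.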
Numbers without * were called inactive. The list is not random: actives were taken first. Their share in the collection is about 7%. Unless noted, calls come from the whole dose curve; as a rule, active = well fitted curve in the direction sought with a large enough effect; inconclusive = small, poorly fitted or top-dose-only effect, or another doubt; inactive = no such curve, though single readings can be large; an effect the other way counts as inactive or inconclusive.

Results for O=[N+]([O-])C1C(c2ccccc2)C12c1ccccc1-c1ccccc12 (stereo not given) ?
ATXN viability: inconclusive; IL1B secr inh: -67*; D3 antag: -14; DRD3 agonist: 0; Integrin act MD: -55%

Results for N/C(=N\OC(=O)c1ccc2ccccc2c1)c1ccccn1 ?
ATXN viability: inactive; IL1B secr inh: -25; D3 antag: 8; DRD3 agonist: 2; ATXN2 expr inh: 11µM*; Integrin act MD: -1%

How did CC(=O)Nc1cccc(C(=O)/C=C/c2ccc[nH]2)c1 do in these assays?
ATXN viability: inactive; IL1B secr inh: -23; D3 antag: 47; DRD3 agonist: 3; Integrin act MD: 49%

What do the screens show for `Cc1ccc(NC(=O)/C(C#N)=C/c2cc(C)n(-c3ccc(F)cc3)c2C)cc1C`?
ATXN viability: inactive; DRD3 agonist: 6; ATXN2 expr inh: 5%

What do the screens show for `COC(=O)N1C(=O)[C@](CC(C)C)(c2ccccc2)N1C(=O)OC`?
ATXN viability: inconclusive; D3 antag: inconclusive; DRD3 agonist: -7; ATXN2 expr inh: 2%; Integrin act MD: 12%

How did COc1cccc(CNC(=O)COC(=O)CCCNC(=O)c2ccc(Cl)cc2)c1 do in these assays?
ATXN viability: inconclusive; IL1B secr inh: 18; D3 antag: -7; DRD3 agonist: 6; ATXN2 expr inh: 3%; Integrin act MD: 3%

Results for COc1ccc(OC)c(NC(=O)CSCc2cnn(-c3ccccc3)c2-n2cccc2)c1 ?
ATXN viability: inactive; IL1B secr inh: -11; D3 antag: 0; DRD3 agonist: 6; ATXN2 expr inh: -12%; Integrin act MD: -37%

Results for C/C(=N\NC(=O)c1c(C)nc2ccccn12)c1cccc([N+](=O)[O-])c1 ?
ATXN viability: inactive; IL1B secr inh: 7; D3 antag: 14; DRD3 agonist: 4; ATXN2 expr inh: -4%; Integrin act MD: 22%

Results for NS(=O)(=O)c1ccc(N=Nc2ccc(O)c3ncccc23)cc1 ?
ATXN viability: 10µM*; IL1B secr inh: 60; D3 antag: inconclusive; DRD3 agonist: 3; Integrin act MD: -38%

Results for CCN(C[C@H]1N[C@@](CC)(C(=O)OC)[C@H]2C(=O)N(Cc3ccccc3)C(=O)[C@@H]12)C(=O)Nc1ccc(C(F)(F)F)cc1 ?
ATXN viability: inactive; IL1B secr inh: -108*; D3 antag: -6; DRD3 agonist: -31; ATXN2 expr inh: 9%; Integrin act MD: 10%

Results for Cc1cc(C)cc(OCC(=O)Nc2ccc(N3CCN(C(=O)c4ccco4)CC3)cc2)c1 ?
ATXN viability: inactive; IL1B secr inh: inconclusive; D3 antag: 28; DRD3 agonist: 37*; ATXN2 expr inh: -13%; Integrin act MD: -12%

Results for C/C(=N\Nc1nc2ccccc2[nH]1)c1ccc(Cl)s1 ?
IL1B secr inh: -97*; D3 antag: -4; DRD3 agonist: -2; ATXN2 expr inh: inconclusive; Integrin act MD: 7%

How did O=[N+]([O-])c1ccc(Nc2ccc(Cl)cc2)nc1 do in these assays?
ATXN viability: inconclusive; IL1B secr inh: -57*; D3 antag: -25; DRD3 agonist: 6; ATXN2 expr inh: -3%; Integrin act MD: inconclusive

Results for Cn1c2c(c3ccccc31)CCN(CCCCN1CCN(c3ccccc3)CC1)C2=O ?
ATXN viability: inconclusive; IL1B secr inh: -62*; D3 antag: 4; DRD3 agonist: 54*; ATXN2 expr inh: 0%; Integrin act MD: -47%

What do the screens show for `COC(=O)[C@@]1(Cc2ccc(F)cc2)[C@H]2c3cc(C(=O)N(C)C)n(Cc4nc5ccccc5[nH]4)c3C[C@H]2CN1C(=O)c1ccccc1`?
ATXN viability: inactive; IL1B secr inh: -13; D3 antag: -68*; DRD3 agonist: -66; ATXN2 expr inh: -21%; Integrin act MD: 17%

What do the screens show for `CC(COc1ccccc1)NC(C)C(O)c1ccc(O)cc1` (stereo not given)?
ATXN viability: inactive; IL1B secr inh: -26; D3 antag: -87*; DRD3 agonist: -71; ATXN2 expr inh: 3%

Results for C/C(=N\NC(=O)c1ccc(Cl)cc1)c1cccs1 ?
ATXN viability: inactive; IL1B secr inh: -63*; D3 antag: -10; DRD3 agonist: -3; ATXN2 expr inh: inconclusive; Integrin act MD: 8%
